# In PubChem BioAssay AID652025 (National Center for Advancing Translational Sciences (NCATS), 2013):
# Screen size: about 360,000 compounds; about 240 (0.067%) were called active. The list comes from a sample in which actives are over-represented; it also holds similar structures and randomly drawn compounds. A number with no mark means an inactive call. Rule as the data show it: active = activation above about 50%; inconclusive = mostly about 30% to 49%; inactive = weaker than that.
# Assay: qHTS of IL-2 Activators; also: 0% is about no effect
# Details: IL-2 activation reporter assay, cell-based qHTS; active compounds read high; in transgenic mouse T cells; stimulated with anti-CD3/CD4/CD28 beads
# Text: The adaptive immune response against any infectious agent begins with the activation of an antigen specific T cell. This relatively rare and inert ("naive") T cell undergoes a massive proliferative expansion and differentiation process to generate sufficient number of potent pathogen-specific effector T cells. The effector T cells fight the infection by making cytokines and helping other cells to become fully armed as well. If any naive T cell has antigen receptors (TCRs) that can be activated by self peptides, then a variety of regulatory mechanisms kick in to prevent this cell from performing to its full potential. These processes collectively constitute the phenomenon of immunological tolerance and their failure leads to autoimmunity. One arm of tolerance involves generation of biochemical negative feedback downstream of the TCR (tuning). This is especially relevant to self antigens present in the body over long periods of time (chronic), which form the bulk of our proteome. The negative feedback serves to tune the TCR signaling, such that the ambient antigenic stimulation is nullified intracellularly. Unfortunately, this critical machinery serves as a target for chronic viral, bacterial and parasitic infections (as well as tumors), which can evade a robust immune response, simply by allowing T cells to tune down their signaling to pathogen or malignancy derived antigens. As such, disrupting the tuning in such cases would allow the tolerant T cell to function again and deliver a robust effector response.
# If a therapeutic can restore responsiveness to the tuned down T cell, even for a short time, they could combat the pathogen without any additional immunization. To that end, we have developed a sensitive HTS T cell based assay based on IL-2. This assay will be screened against the Molecular Libraries Small Molecule Repository (MLSMR) to find small molecules that could elicit this response.
# NIH Chemical Genomics Center [NCGC]
# NIH Molecular Libraries Probe Centers Network [MLPCN]
# Assay Submitter (PI): Ron Schwartz, NIAID
# 4 microL (750 cells/well) of unstimulated transgenic mouse T cells (columns 1-3,5-48) are dispensed into Aurora LoBase, black clear-bottom 1536-well assay plates; column 4 receives an identical concentration of transgenic memory T cells as a non-tolerant control. Compounds are then transferred via Kalypsys pin tool equipped with 1536-pin array (10 nL slotted pins, V&P Scientific, San Diego, CA). Following addition of compound and a 60 minute incubation, 1 microL of bead stimulation solution ((0.04 micron Fluospheres (Life technologies, CA) coated with 10ug/ml each anti-CD3 and anti-CD4 (clones 2C11 and GK1.5, BD Biosciences, CA) and mixed with 1ug/ml anti-CD28 (clone PV-1, BD biosciences, CA)). columns 2-48) is added to stimulate the IL-2 response pathway; media is instead added to column 1 as an unstimulated control, while PMA/ionomycin (Sigma Aldrich, MO) is added to column 3 as a control for IL-2 tolerance bypass. The plates are then incubated at 37 degrees C for 18 hours. EGFP and DsRed signal are then detected using an Acumen eX3 Explorer fluorescent plate cytometer. All cells are dispensed in cell media containing EHAA (Quality Biologicals, MD), RPMI (Quality Biologicals, MD), Glutamine (Life Technologies, CA), Penicillin/Streptomycin (Quality Biologicals, MD), 2-ME (Sigma Aldrich, MO) and 10% FBS (Gemini Bioproducts, CA) .
row,Compound,activation
1,CCOc1ccc(Nc2nc(Cc3nnc(SCC(=O)c4ccc(C)cc4)o3)cs2)cc1,-0.186%
2,CO[C@@H]1CN(C)C(=O)c2cc(NC(=O)Nc3cc(F)ccc3F)ccc2OC[C@H](C)N(C(=O)c2ccccn2)C[C@@H]1C,-0.0824%
3,O=C(Oc1ccc(Br)cc1C(=S)N1CCOCC1)c1cccc([N+](=O)[O-])c1,0.801%
4,CCCn1c(C(Cc2ccccc2)NC(=O)COC)nc2ccccc21 (configuration not stated),0.549%
5,CC(C)CN1C(=O)CN(S(C)(=O)=O)CC1(C)C(=O)NCc1ccccc1 (configuration not stated),-0.324%
6,[O-][n+]1c2c(nn1-c1ccc(Cl)c(Cl)c1)-c1nonc1CC2,0.19%
7,Cc1ccc(NC(=O)CSc2nc(=O)n(CCN(C)C)c3c2CCCC3)c(C)c1,0.222%
8,O=C(CCN1C(=O)/C(=C/c2cccs2)SC1=S)NNC(=O)c1cccc(O)c1,133% (active)
9,CC(=O)Nc1ccc(NC(=O)CS(=O)(=O)c2cn(CC(=O)N3CCCCC3)c3ccccc23)cc1,2.22%
10,CCN1/C(=C\c2ccc3ccccc3[n+]2CC)Sc2cc(C)ccc21,83.8% (active)
11,CC(=O)c1c(C)[nH]c(C(=O)Nc2cc(S(=O)(=O)N(C)C)ccc2C)c1C,0.322%
12,COc1ccc(C(=O)C2CCCN(C(=O)c3cc4nc(C)cc(C)n4n3)C2)cc1F (configuration not stated),-1.95%
13,COc1ccc(N(CC(=O)NC2CCCC2)C(=O)CS(=O)CC(=O)Nc2ccc3c(c2)OCO3)cc1 (configuration not stated),-2.57%
14,C[C@H]1COc2cc(N3CCSCC3)ccc2S(=O)(=O)N1,0.723%
15,C=CCn1c(CCNC(=O)c2ccccc2F)nnc1SCC(=O)Nc1ccc(OC)cc1,0.0893%
16,COc1ccc(CCNC(=O)c2ccc(NC(=O)CC3SC(N4CCCCC4)=NC3=O)cc2)cc1OC (configuration not stated),1.44%
17,Cc1ccc(S(=O)(=O)CC(=O)Nc2sc(C)c(C)c2C(N)=O)cc1,0.0351%
18,O=C(CS(=O)(=O)c1ccc(C(F)(F)F)cn1)NNC(=O)c1ccccc1,0.398%
19,Cn1c2ccc(F)cc2c2nnc(NN)nc21,0.485%

row,Compound,activation
1,CCOC(=O)C1CCN(c2c(Nc3cc(C)cc(C)c3)c(=O)c2=O)CC1,3.74%
2,CCCC1NC(=O)NC(C)=C1C(=O)OCC (configuration not stated),-3.34%
3,Nc1nc(-c2sc3nc4c(cc3c2N)CCCC4)nc(N2CCOCC2)n1,-1.7%
4,O=c1[nH]c(CSc2ccccc2)nc2c1oc1ccccc12,0.844%
5,CC(=O)Nc1ccc(C(=O)Nc2cc(S(=O)(=O)N3CCOCC3)ccc2N2CCOCC2)cc1,-2.32%
6,O=C(O)c1ccccc1N=N/C(=N/Nc1cc(S(=O)(=O)O)ccc1O)c1ccccc1,0.118%
7,Cc1ccc(CNC(=O)CSc2nnc3c(n2)[nH]c2ccc(F)cc23)cc1,-0.754%
8,C=C1CCC(N(O)c2cc(C)on2)C(=C)CCC2C1CC2(C)C (configuration not stated),-0.223%
9,O=C(NNc1ccccc1Cl)C(O)(c1cccc(C(F)(F)F)c1)c1cccc(C(F)(F)F)c1,-0.487%
10,O=C(CCS(=O)(=O)c1ccc2c(c1)NC(=O)CS2)NCc1ccccc1Cl,-0.54%
11,CCN(CC)C(=O)C1=C(C)N(Cc2ccc(F)cc2)C(=O)C(CC(=O)NCc2cccc3ccccc23)C1 (configuration not stated),-1.55%
12,CCC(C)NC(=O)/C=C/c1ccc(S(=O)(=O)NCc2ccco2)cc1 (configuration not stated),-0.382%
13,Cc1nc2ccc(S(=O)(=O)NCC(=O)NCCN3CCCCC3C)cc2s1 (configuration not stated),0.794%
14,COC(=O)COc1cccc2c(=O)n(CC(=O)NCc3ccccc3)ccc12,-3.22%
15,CCOc1ccc(NC(=O)CN(C)CC(=O)Nc2cccc(Cl)c2C)cc1OCC,-1.33%
16,c1csc(CN2CCN(Cc3cccs3)C2c2cccs2)c1,0.339%
17,Cc1ccc(CNC(=O)Cn2cnc3c(NCc4ccccc4)ncnc32)o1,-0.27%
18,CSCC[C@H](NC(=O)N1CCn2c1nc1ccccc12)C(=O)NCc1ccc2c(c1)OCO2,-1.15%
19,O=c1nc(NO)ccn1C1CCCO1 (configuration not stated),-4.07%

row,Compound,activation
1,CSc1nsc(SC)c1NC(=O)OC1CCCCC1,-1.77%
2,Nn1cnnc1N/N=C/c1cc([N+](=O)[O-])c(Cl)cc1Cl,-0.276%
3,OC(CNCc1ccc(Cl)c(Cl)c1)c1ccccc1 (configuration not stated),0.815%
4,Cc1cc(Br)ccc1SCC(=O)OCC(=O)NCc1ccc2c(c1)OCO2,-3.89%
5,COc1cccc(N2CCN(CC(=O)Nc3ccnn3C3CCCC3)CC2)c1,0.356%
6,C=CCOC(=O)N1CCC2CC1c1cc(-c3ccc(OC)cc3)ccc12 (configuration not stated),-0.638%
7,CC1(Oc2ccc(Cl)cc2)CCN(Cc2csc3ccccc23)C1 (configuration not stated),0.192%
8,CC(C)OC(=O)Cn1nc(C(F)(F)F)c2c1CCCC2,0.525%
9,CN1CCN(c2ccc(CNS(=O)(=O)c3cccc(F)c3)cc2)CC1,-0.358%
10,Cc1cccc(NC(=S)N2CCCC(c3nc4ccccc4[nH]3)C2)c1 (configuration not stated),-0.267%
11,COCCN(C(=O)CCC(=O)Nc1nccs1)C(C(=O)NCCC(C)C)c1ccc(F)cc1 (configuration not stated),-1.07%
12,CCOC(=O)C1C(=O)OC2(CCCC2)C1C(=O)OCC (configuration not stated),-0.195%
13,Cc1ccc(-c2c[n+](=O)c3c(n2[O-])CCC3)cc1,1.34%
14,CCN(CC)S(=O)(=O)c1ccc(N2CCN(C)CC2)c(NC(=O)Nc2ccccc2F)c1,-1.22%
15,O=C1Cc2ccccc2Sc2ccc(Cl)cc21,-0.448%
16,O=C(Cc1nc2ccccc2[nH]c1=O)c1ccc(Cl)cc1,60.1% (active)
17,CCCS(=O)(=O)N1CCN=C1SCc1cccc(F)c1,1.16%
18,COc1cccc(C(NC(C)=O)c2nc(-c3ccccc3OC)cs2)c1 (configuration not stated),0.438%
19,O=C1C=CC(=O)N1c1ccc(N2CCCCC2)cc1,-7.5%
